Screening data (PubChem BioAssay)
Rows were chosen to be rich in hits. Some 12% of all compounds tested hit in one or more screens of this group.
PLK1 PBD inh: qHTS for Inhibitors of PLK1-PDB (polo-like kinase 1 - polo-box domain): Primary Screen; Serine/threonine-protein kinase PLK1 (Homo sapiens), P53350; Plk1 PBD binding of FITC phosphopeptide, fluorescence polarization; Potency, µM, without a hit: max response, negative = inhibition, hits mostly inhibitors; 360,000 tested, 2.8% active; note: potency is the fitted concentration of half-maximal effect; series mostly up to about 57 µM; % is set by controls: 0 for no effect and ±100 for the full control effect; nearly all actives have a fitted effect of over 65% in size
HP1b binding inh: HTS for Inhibitors of HP1-beta Chromodomain Interactions with Methylated Histone Tails; Chromobox protein homolog 1 (Homo sapiens), P83916; AlphaScreen HP1-beta / biotin-H3K9me3 peptide binding; Potency, µM (highest dose often 114 µM), for inactives: at the highest dose activity change, negative = inhibition, actives largely listed as inhibitors; 390,000 tested, 0.56% active; note: potency is the fitted concentration of half-maximal effect; nearly all actives have a fitted effect of over 70% in size
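HP1-beta protein (50 nM final) preincubated 30 min at room temperature with biotinylated H3(1-18)K9me3 peptide (50 nM) in PBS pH 7.4, 0.01% Tween-20, then compound added for 30 min. AlphaScreen streptavidin donor/nickel chelate acceptor beads (10 ug/mL final), 30 min dark, luminescence read.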
JMJD2A Tudor: qHTS Assay for Inhibitors of JMJD2A-Tudor Domain. AlphaScreen JMJD2A-Tudor / H3K4me3 peptide binding. Lysine-specific demethylase 4A (Homo sapiens), O75164. Potency, µM (titrated, usually from 114 µM), without a hit: at the highest dose activity change, negative = inhibition, hits mostly inhibitors. 390,000 tested, 4.4% active; note: potency is the fitted concentration of half-maximal effect; % is set by controls: 0 for no effect and ±100 for the full control effect; nearly all actives have a fitted effect of over 50% in size
Target sequence (O75164 whole entry, looked up, the tested form may be a part): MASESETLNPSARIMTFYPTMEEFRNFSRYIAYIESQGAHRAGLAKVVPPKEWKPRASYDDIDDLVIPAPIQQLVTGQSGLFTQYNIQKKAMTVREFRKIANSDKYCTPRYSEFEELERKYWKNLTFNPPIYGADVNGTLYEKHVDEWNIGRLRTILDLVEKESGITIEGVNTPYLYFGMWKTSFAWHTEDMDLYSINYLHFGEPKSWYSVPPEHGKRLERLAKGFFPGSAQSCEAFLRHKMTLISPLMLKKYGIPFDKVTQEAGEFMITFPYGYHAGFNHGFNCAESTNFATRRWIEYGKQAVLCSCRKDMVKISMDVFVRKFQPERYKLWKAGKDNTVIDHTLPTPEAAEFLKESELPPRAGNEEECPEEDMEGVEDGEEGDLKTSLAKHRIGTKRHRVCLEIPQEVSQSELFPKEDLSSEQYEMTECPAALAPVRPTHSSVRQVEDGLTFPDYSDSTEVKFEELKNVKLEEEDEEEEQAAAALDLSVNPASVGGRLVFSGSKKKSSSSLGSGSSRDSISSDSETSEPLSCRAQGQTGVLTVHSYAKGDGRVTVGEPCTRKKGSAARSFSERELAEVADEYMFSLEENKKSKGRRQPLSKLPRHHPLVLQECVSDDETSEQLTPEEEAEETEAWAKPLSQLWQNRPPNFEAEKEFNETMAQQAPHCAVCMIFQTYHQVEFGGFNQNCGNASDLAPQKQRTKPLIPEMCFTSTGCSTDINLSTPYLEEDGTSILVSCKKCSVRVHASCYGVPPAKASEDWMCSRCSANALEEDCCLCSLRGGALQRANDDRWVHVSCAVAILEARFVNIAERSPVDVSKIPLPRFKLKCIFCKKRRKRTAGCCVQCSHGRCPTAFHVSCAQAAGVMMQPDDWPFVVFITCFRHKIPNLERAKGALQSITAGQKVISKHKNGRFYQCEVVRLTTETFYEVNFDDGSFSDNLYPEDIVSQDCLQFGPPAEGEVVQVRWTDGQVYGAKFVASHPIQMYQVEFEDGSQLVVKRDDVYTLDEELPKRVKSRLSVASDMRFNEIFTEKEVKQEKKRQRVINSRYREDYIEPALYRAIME
PI5P4Ka inh: qHTS for Inhibitors of phosphatidylinositol 5-phosphate 4-kinase (PI5P4K); max response, %; 330,000 tested, 1.2% active; AID 652105, 2013; PI5P4Kalpha enzyme, ADP-Glo luminescence, 60 min; hits give low values; active = max response of -50% or lower; inconclusive = between -30% and -50%; inactive = -30% or higher; note: value at the top dose of about 77 µM; % is set by controls: 0 for no effect and ±100 for the full control effect
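qHTS, 1536-well: enzyme/substrate mix, compound by pin tool, 5 microM ATP final; RT 60 min; ADP-Glo reagents 1 (45 min) then 2 (30 min); luminescence.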
G9a block: qHTS Assay for Inhibitors of Histone Lysine Methyltransferase G9a | AID 504332, 2011 | 350,000 tested, 8.8% active | G9a H3K9 monomethylation, AlphaScreen, 2 h | Potency, µM (doses to about 102 µM), for the others: at the highest dose activity, negative = inhibition, usual class: inhibitors; note: potency is the fitted concentration of half-maximal effect; % is set by controls: 0 for no effect and ±100 for the full control effect; nearly all actives have a fitted effect of over 75% in size
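G9a (20 nM) was preincubated 15 min with compound, then reacted 2 h at room temperature with 500 nM biotin-H3K9 peptide and 20 µM SAM. Monomethyl-H3K9 detected by AlphaScreen using anti-H3K9me1 antibody.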
BAZ2B block: qHTS Assay for Inhibitors of BAZ2B; Bromodomain adjacent to zinc finger domain protein 2B (Homo sapiens), Q9UIF8; 360,000 tested, 4.4% active; AlphaScreen BAZ2B-H3K14Ac peptide displacement; Potency, µM (top dose mostly 114 µM), for the others: at the highest dose activity change, negative = inhibition, actives largely listed as inhibitors; note: potency is the fitted concentration of half-maximal effect; % is set by controls: 0 for no effect and ±100 for the full control effect; nearly all actives have a fitted effect of over 60% in size
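BAZ2B (50 nM) with biotin-H3(5-23)K14Ac peptide (50 nM) in PBS pH 7.4, 0.01% Tween-20, preformed 30 min, then compound 30 min at room temperature; top concentration 110uM. AlphaScreen streptavidin donor/nickel chelate acceptor beads (10 ug/mL final), 20 min dark, signal read.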
* marks the source's active call; other numbers are inactive results; ? = inconclusive; / = no result given; [ ] = remark or other dose. Unless noted, calls come from the whole dose curve; as a rule, active = well fitted curve in the direction sought with a large enough effect; inconclusive = small, poorly fitted or top-dose-only effect, or another doubt; inactive = no such curve, though single readings can be large; an effect the other way counts as inactive or inconclusive.

SMILES	PLK1 PBD inh	HP1b binding inh	JMJD2A Tudor	PI5P4Ka inh	G9a block	BAZ2B block
COc1ccc2[nH]c(C)c(CCNC(=S)Nc3cc(C)cc(C)c3)c2c1	-10%	?	50µM*	4	15%	28µM*
COc1cccc(CNC(=O)C(C)n2c(=O)cc(-c3ccccc3)c3c(C)nn(C)c32)c1 (stereo not drawn)	/	-11%	-28%	/	8%[59 µM]	-11%
O=C(Nc1ccc(Br)cc1)c1cccc(N2C(=O)CCC2=O)c1	-5%	6%	-16%	5	/	19%
Cc1cccc(C)c1N1C(=O)c2ccccc2NC(=O)C1C(=O)Nc1ccc(N2CCOCC2)cc1 (stereo not drawn)	-3%	/	/	2	/	/
CCCCn1c(=O)nc2n(-c3ccc(Cl)cc3)c3ccccc3cc-2c1=O	-8%	34%	4%	0	40µM*	7%
CC(=O)c1cc(C(=O)Nc2cc(C)cc(C)c2)c2ccccn12	/	23%	-6%	/	-29%[59 µM]	-1%
CCOC(=O)n1cc(-c2cnc(CNC(=O)C(C)(c3ccccc3)c3ccccc3)o2)c2ccccc21	-16%	2%	?	2	45µM*	-31%
CN(C)c1ccc(NC(=O)Cn2c(SCc3ccccc3F)nc3cccnc32)cc1	/	16%	-14%	/	3.2µM*	-10%
CC(C)OC(=O)C(C(=O)C(F)(F)F)c1cc(NS(=O)(=O)c2ccc3c4c(cccc24)C(=O)N3)ccc1O (stereo not drawn)	/	-3%	-35%	/	?	-27%
CCc1ccc(S(=O)(=O)c2nnn3c2nc(Nc2ccc(NC(C)=O)cc2)c2sccc23)cc1	/	27%	-18%	/	-24%[59 µM]	-19%
COc1ccc(C2CC(=O)Oc3c(C(CCN4CCCCC4)c4ccc(N(C)C)cc4)c(OC)cc(OC)c32)cc1 (stereo not drawn)	6%	?	16µM*	-7	-105%[59 µM]	22µM*
CCC(=O)Nc1ccc(C(=O)CN2CCC(C)CC2)cc1	/	/	/	/	10µM*	-7%
Cc1ccc2c(c1)NC(=O)c1cccnc1N2	-14%	-8%	-25%	-6	45µM*	3%[57.1 µM]
COc1ccc(C(=O)COC(=O)CN2C(=O)C3C4CCC(C4)C3C2=O)cc1 (stereo not drawn)	24µM*	8%	50µM*	-12	11%	-1%
CCOC(=O)CC(=O)CSc1nc2ccsc2c(=O)n1Cc1ccccc1	/	53%	1%	/	31%[59 µM]	-6%
CCCCC1=CC2=CC(=O)C(C)(OC(=O)c3cnc4ccccc4n3)C(=O)C2=CO1 (stereo not drawn)	/	/	/	/	?	79µM*
O=C(CCc1nnc2ccc(N3CCC4(CC3)OCCO4)nn12)Nc1ccc(F)cc1	13µM*	17%	?	-24	-2%[59 µM]	-4%
OCCCn1c(-c2ccc(F)cc2)csc1=Nc1ccc(F)cc1	/	?	40µM*	/	16µM*	45µM*
CCSC(C)CC1CC(=O)CC(=O)C1 (stereo not drawn)	-12%	22%	-16%	-5	56µM*	-5%
COc1ccc(NC(=S)N(CCc2c(C)[nH]c3ccccc23)Cc2cccnc2)cc1	-13%	-16%	?	-1	71µM*	35µM*
Nc1ccc(OCc2ccccc2)cc1	-7%	-15%	?	0	11µM*	?
COc1ccc(NC2CCCN(C(=O)c3ccc4[nH]c(C)c(C)c4c3)C2)cc1OC (stereo not drawn)	-3%	-8%	?	3	/	45µM*
O=C1c2ccccc2-c2onc3ccc(Oc4ccccc4)c1c23	26%	-27%	?	-8	8.9µM*	?
Cn1nc([N+](=O)[O-])nc1S(C)(=O)=O	-16%	18%[57 µM]	-23%	-11	56µM*	?
Cc1ccc(C(=O)NC2CCN(CC(=O)NC3CCC(C)CC3)CC2)cc1 (stereo not drawn)	-10%	-23%	-15%	-2	18%	-1%
SMILES	PLK1 PBD inh	HP1b binding inh	JMJD2A Tudor	PI5P4Ka inh	G9a block	BAZ2B block
Cc1c(C(=O)N2CCc3ccccc3C2)sc2nc(-c3ccccc3)cn12	2%	-2%	-24%	/	?	-38%
O=C(NC1CCCCCC1)c1ccc(S(=O)(=O)NCc2ccco2)cc1	-7%	5%	0%	/	-4%[59 µM]	10%
Cc1ccc(C)c(NC(=O)CCC(=O)N/N=C/c2ccc3c(c2)OCO3)c1	17µM*	-21%	?	-6	15%	14%
COc1cc(C#N)ccc1OC(=O)c1cccc(S(=O)(=O)N2CCN(C)CC2)c1	-26%	18%	-6%	1	50µM*	11%
O=C(Nc1ccccc1C(=O)OCc1cc(=O)n2ccsc2n1)c1cccc(F)c1	/	36%	-19%	/	2%[59 µM]	-7%
C=CCSc1nc(C)c(CC(=C)C)c(=O)[nH]1	6%	30%	-5%	-1	15%	6%
COc1cc(/C=N/NC(=O)c2sc(N)c(C#N)c2C)cc(Br)c1O	-5%	28%	-9%	-73*	22%[59 µM]	-7%
COC(=O)c1c(C)oc2ccc(N(C(=O)Oc3ccccc3)S(=O)(=O)c3ccc(C(C)(C)C)cc3)cc12	/	0%	-27%	/	-37%[59 µM]	-8%
COC(=O)c1cc(S(=O)(=O)N2CCCCC2)c[nH]1	-3%	?	45µM*	14	20%[59 µM]	-25%
Cc1ccc(NC(=O)CCC(=O)NNC(=O)C(C)(C)C)c(C)c1	-12%	37%	0%	-1	-6%	-27%
C/C(=N\N(c1ccccc1)c1ccccc1)c1ccc(N)cc1	4%	?	22µM*	16	/	/
Fc1ccccc1CSc1nnc(-c2cnccn2)n1Cc1ccco1	-1%	8%	-24%	-11	-16%[59 µM]	-21%
C=C1C(=O)c2sccc2C(c2ccc(OC)c(OC)c2)C1COC(C)=O (stereo not drawn)	27µM*	1%	-22%	5	/	/
CCSc1oc(-c2ccco2)nc1S(=O)(=O)c1ccc(C)cc1	-20%	29%	-13%	-20	25µM*	-31%
N#Cc1ccc(C(=O)NCC(c2ccco2)N2CCCC2)cc1 (stereo not drawn)	-23%	38%	19%[11.4 µM]	-3	?	6%
O=C1c2ccccc2C(Nc2ccc3c(c2)OCCO3)N1c1ccc(Cl)cn1 (stereo not drawn)	4%	?	?	-2	45µM*	40µM*
O=C(NCCN1CCOCC1)c1ccc2c(c1)N(Cc1c(F)cccc1Cl)C(=O)c1ccccc1S2	-16%	-2%	-32%	1	?	-31%
Clc1ccc(OCCSc2ncccn2)c(Br)c1	-14%	130%	128%	16	463%	251%
CCCCN(CCCNC(=O)c1cc(Nc2ccc(OC)c(OC)c2)nc2ccccc12)c1ccccc1	/	-22%	?	/	-7%[59 µM]	/
CN(C)S(=O)(=O)c1cccc(-c2nn(-c3ccccc3)cc2/C=C2\SC(=S)NC2=O)c1	21µM*	?	40µM*	-86*	40µM*	32µM*
